According to PubChem BioAssay AID1159580 (chemical genetic matrix, 2015):
Hit rate of the full screen: of about 5,500 compounds, about 2,000 (36%) were called active. About 18% were inconclusive and are not listed. No stated cut-off is given here; in the data, active means normalized growth mostly below about 0.91 (no sharp cut-off); inconclusive means no clear call, values can overlap the other calls; inactive means mostly above about 0.92. The list shows a part of the results.

Experiment: chemical genetic growth profiling, strain panel (AID 1159580);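 further: tested at 20 µM; growth read once vehicle control cultures reached saturation at 30 °C; 1 = growth at the plate median or of vehicle wells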
Details: growth OD
[1] = S. cerevisiae deletion strains, locus YGR078C, strain PAC10, stronger effect = lower value
[2] = S. cerevisiae deletion strains, locus YJR075W, strain HOC1, stronger effect = lower value
[3] = S. cerevisiae deletion strains, locus YNL128W, strain TEP1, stronger effect = lower value
[4] = S. cerevisiae deletion strains, locus YNL153C, strain GIM3, stronger effect = lower value
[5] = S. cerevisiae deletion strains, locus YNL322C, strain KRE1, stronger effect = lower value
[6] = S. cerevisiae deletion strains, locus YPL055C, strain LGE1, stronger effect = lower value
[7] = S. cerevisiae deletion strains, locus YAL013W, strain DEP1, stronger effect = lower value
[8] = S. cerevisiae deletion strains, locus YBR229C, strain ROT2, stronger effect = lower value
[9] = S. cerevisiae deletion strains, locus YDL101C, strain DUN1, stronger effect = lower value
[10] = S. cerevisiae deletion strains, locus YDR150W, strain NUM1, stronger effect = lower value
[11] = S. cerevisiae deletion strains, locus YEL061C, strain CIN8, stronger effect = lower value
[12] = S. cerevisiae deletion strains, locus YHR030C, strain SLT2, stronger effect = lower value
[13] = S. cerevisiae deletion strains, locus YJR043C, strain POL32, stronger effect = lower value
[14] = S. cerevisiae deletion strains, locus YKL190W, strain CNB1, stronger effect = lower value
[15] = S. cerevisiae deletion strains, locus YLR039C, strain RIC1, stronger effect = lower value
[16] = S. cerevisiae deletion strains, locus YLR262C, strain YPT6, stronger effect = lower value
[17] = S. cerevisiae deletion strains, locus YMR263W, strain SAP30, stronger effect = lower value
[18] = S. cerevisiae deletion strains, locus YPL241C, strain CIN2, stronger effect = lower value

Measured: normalized growth

CN(C)C(=O)N=NC(=O)N(C)C
inactive: S. cerevisiae deletion strains, locus YAL040C, strain CLN3, stronger effect = lower value 0.985 | S. cerevisiae deletion strains, locus YCL061C, strain MRC1 (second series), stronger effect = lower value 0.994 | S. cerevisiae deletion strains, locus YDR363W, strain ESC2, stronger effect = lower value 1.04 | S. cerevisiae deletion strains, locus YER002W, strain NOP16, stronger effect = lower value 1.03 | [1] 0.99 | [2] 1.02 | [3] 0.983 | [4] 0.968 | S. cerevisiae deletion strains, locus YNL175C, strain NOP13, stronger effect = lower value 0.996 | S. cerevisiae deletion strains, locus YNL197C, strain WHI3, stronger effect = lower value 0.984 | S. cerevisiae deletion strains, locus YNL224C, strain SQS1, stronger effect = lower value 1.01 | [5] 1.02 | S. cerevisiae deletion strains, locus YOR083W, strain WHI5 (second series), stronger effect = lower value 0.968 | [6] 1.06

O=C1CC2(CCCC2)C(=O)N1CCNc1nccc(C(F)(F)F)n1
inactive: [7] 1.01 | [8] 0.991 | S. cerevisiae deletion strains, locus YCL061C, strain MRC1, stronger effect = lower value 0.977 | [9] 0.985 | [10] 1.05 | [11] 1.01 | [1] 0.982 | [12] 0.994 | S. cerevisiae deletion strains, locus YHR087W, strain rtc3, stronger effect = lower value 1.03 | S. cerevisiae deletion strains, locus YJL187C, strain SWE1, stronger effect = lower value 0.995 | [13] 0.999 | [2] 0.97 | [14] 0.984 | [15] 0.935 | S. cerevisiae deletion strains, locus YLR058C, strain SHM2 (second series), stronger effect = lower value 0.975 | S. cerevisiae deletion strains, locus YLR085C, strain ARP6, stronger effect = lower value 0.999 | [16] 0.972 | S. cerevisiae deletion strains, locus YML094W, strain GIM5, stronger effect = lower value 1 | S. cerevisiae deletion strains, locus YMR219W, strain ESC1, stronger effect = lower value 0.997 | [17] 1.01 | [3] 0.989 | [4] 1.01 | S. cerevisiae deletion strains, locus YNL298W, strain CLA4 (second series), stronger effect = lower value 0.964 | [5] 0.993 | S. cerevisiae deletion strains, locus YNR030W, strain Alg12, stronger effect = lower value 0.986 | [6] 1.03 | [18] 1 | S. cerevisiae deletion strains, locus YPR135W, strain CTF4, stronger effect = lower value 0.941

COc1cc(-c2oc3cc(O)ccc3c(=O)c2O)cc(OC)c1OC
inactive: [7] 1.01 | S. cerevisiae deletion strains, locus YBR021W, strain FUR4, stronger effect = lower value 1.02 | [8] 1.01 | S. cerevisiae deletion strains, locus YCL029C, strain bik1, stronger effect = lower value 1.01 | S. cerevisiae deletion strains, locus YDL035C, strain GPR1, stronger effect = lower value 1 | S. cerevisiae deletion strains, locus YDL074C, strain BRE1, stronger effect = lower value 0.996 | [9] 0.999 | S. cerevisiae deletion strains, locus YDL134C, strain PPH21, stronger effect = lower value 1 | S. cerevisiae deletion strains, locus YDL185W, strain tfp1, stronger effect = lower value 0.996 | S. cerevisiae deletion strains, locus YDL192W, strain arf1, stronger effect = lower value 0.999 | S. cerevisiae deletion strains, locus YDR101C, strain arx1, stronger effect = lower value 1 | [10] 1.01 | S. cerevisiae deletion strains, locus YDR162C, strain NBP2, stronger effect = lower value 0.989 | S. cerevisiae deletion strains, locus YDR318W, strain mcm21, stronger effect = lower value 1.02 | S. cerevisiae deletion strains, locus YDR388W, stronger effect = lower value 0.999 | S. cerevisiae deletion strains, locus YDR502C, strain sam2, stronger effect = lower value 1 | [11] 0.998 | S. cerevisiae deletion strains, locus YER110C, stronger effect = lower value 1.01 | S. cerevisiae deletion strains, locus YER155C, strain BEM2, stronger effect = lower value 1.02 | S. cerevisiae deletion strains, locus YER167W, strain BCK2, stronger effect = lower value 1.02 | S. cerevisiae deletion strains, locus YGL078C, strain dbp3, stronger effect = lower value 0.995 | S. cerevisiae deletion strains, locus YGL086W, strain mad1, stronger effect = lower value 1.02 | S. cerevisiae deletion strains, locus YGL248W, strain PDE1, stronger effect = lower value 1 | [1] 0.989 | S. cerevisiae deletion strains, locus YGR135W, strain pre9, stronger effect = lower value 0.981 | S. cerevisiae deletion strains, locus YGR229C, strain SMI1, stronger effect = lower value 0.98 | S. cerevisiae deletion strains, locus YGR252W, strain gcn5, stronger effect = lower value 1.06 | [12] 1.01 | S. cerevisiae deletion strains, locus YHR079C, strain IRE1 (second series), stronger effect = lower value 1.01 | S. cerevisiae deletion strains, locus YHR094C, strain hxt1, stronger effect = lower value 1.01 | S. cerevisiae deletion strains, locus YHR129C, strain ARP1, stronger effect = lower value 0.998 | S. cerevisiae deletion strains, locus YHR200W, strain rpn10, stronger effect = lower value 1.01 | S. cerevisiae deletion strains, locus YIL066C, strain RNR3, stronger effect = lower value 1 | S. cerevisiae deletion strains, locus YIL073C, strain SPO22, stronger effect = lower value 1.05 | S. cerevisiae deletion strains, locus YIL125W, strain kgd1, stronger effect = lower value 1.01 | S. cerevisiae deletion strains, locus YIR030C, strain dcg1, stronger effect = lower value 1.01 | S. cerevisiae deletion strains, locus YJL095W, strain BCK1, stronger effect = lower value 0.984 | S. cerevisiae deletion strains, locus YJL134W, strain LCB3, stronger effect = lower value 0.996 | S. cerevisiae deletion strains, locus YJL168C, strain set2, stronger effect = lower value 1.01 | S. cerevisiae deletion strains, locus YJL187C, strain SWE1 (second series), stronger effect = lower value 0.99 | [13] 1.01 | [2] 1.01 | S. cerevisiae deletion strains, locus YKL009W, strain mrt4, stronger effect = lower value 1.04 | S. cerevisiae deletion strains, locus YKL068W, stronger effect = lower value 0.998 | S. cerevisiae deletion strains, locus YKL085W, strain MDH1 (second series), stronger effect = lower value 1.02 | S. cerevisiae deletion strains, locus YKL085W, strain MDH1, stronger effect = lower value 1.02 | [14] 1.01 | S. cerevisiae deletion strains, locus YKR001C, strain vps1, stronger effect = lower value 1.01 | [15] 1.02 | S. cerevisiae deletion strains, locus YLR058C, strain SHM2, stronger effect = lower value 0.999 | S. cerevisiae deletion strains, locus YLR102C, strain apc9, stronger effect = lower value 1.01 | [16] 0.979 | S. cerevisiae deletion strains, locus YLR268W, strain sec22, stronger effect = lower value 1 | S. cerevisiae deletion strains, locus YLR330W, strain CHS5, stronger effect = lower value 1 | S. cerevisiae deletion strains, locus YLR342W, strain FKS1 (second series), stronger effect = lower value 1.05 | S. cerevisiae deletion strains, locus YLR371W, strain rom2, stronger effect = lower value 1.02 | S. cerevisiae deletion strains, locus YLR418C, strain cdc73, stronger effect = lower value 0.974 | S. cerevisiae deletion strains, locus YML016C, strain PPZ1, stronger effect = lower value 1 | S. cerevisiae deletion strains, locus YML032C, strain rad52, stronger effect = lower value 1.03 | S. cerevisiae deletion strains, locus YML124C, strain tub3, stronger effect = lower value 1.01 | S. cerevisiae deletion strains, locus YMR078C, strain ctf18, stronger effect = lower value 1.02 | S. cerevisiae deletion strains, locus YMR223W, strain ubp8, stronger effect = lower value 1.01 | [17] 1.01 | S. cerevisiae deletion strains, locus YMR307W, strain GAS1, stronger effect = lower value 0.995 | S. cerevisiae deletion strains, locus YNL067W, strain RPL9B, stronger effect = lower value 0.986 | [3] 0.996 | [4] 0.986 | S. cerevisiae deletion strains, locus YNL233W, strain BNI4, stronger effect = lower value 0.969 | S. cerevisiae deletion strains, locus YNL250W, strain rad50, stronger effect = lower value 1 | S. cerevisiae deletion strains, locus YNL271C, strain bni1, stronger effect = lower value 1.02 | S. cerevisiae deletion strains, locus YNL298W, strain CLA4, stronger effect = lower value 1.01 | S. cerevisiae deletion strains, locus YNL307C, strain MCK1, stronger effect = lower value 1.02 | [5] 1 | S. cerevisiae deletion strains, locus YNR052C, strain pop2, stronger effect = lower value 1.02 | S. cerevisiae deletion strains, locus YOL006C, strain TOP1, stronger effect = lower value 0.999 | S. cerevisiae deletion strains, locus YOL012C, strain htz1 1.14 | S. cerevisiae deletion strains, locus YOL147C, strain pex11, stronger effect = lower value 1.01 | S. cerevisiae deletion strains, locus YOR061W, strain CKA2, stronger effect = lower value 1 | S. cerevisiae deletion strains, locus YOR069W, strain VPS5, stronger effect = lower value 1 | S. cerevisiae deletion strains, locus YOR136W, strain idh2, stronger effect = lower value 1.02 | S. cerevisiae deletion strains, locus YOR144C, strain elg1, stronger effect = lower value 1 | S. cerevisiae deletion strains, locus YOR184W, strain ser1, stronger effect = lower value 1.04 | S. cerevisiae deletion strains, locus YOR316C, strain cot1, stronger effect = lower value 1 | [6] 1 | [18] 1.01 | S. cerevisiae deletion strains, locus YPR119W, strain clb2, stronger effect = lower value 1 | S. cerevisiae deletion strains, locus YPR141C, strain kar3, stronger effect = lower value 1.01 | S. cerevisiae deletion strains, locus YPR163C, strain tif3, stronger effect = lower value 0.991 | S. cerevisiae deletion strains, locus YPR167C, strain met16, stronger effect = lower value 1.01 | S. cerevisiae deletion strains, strain wtn01, stronger effect = lower value 1 | S. cerevisiae strains, strain wild type, stronger effect = lower value 0.994
